# Compound activity deposited in PubChem by National Center for Advancing Translational Sciences (NCATS).
# A selection: hits, their analogues and other compounds. The true share with any hit is near 19%.
# TDP1 cell noCPT: qHTS for Inhibitors of human tyrosyl-DNA phosphodiesterase 1 (TDP1): qHTS in cells in absence of CPT | DT40 Tdp1-/- hTDP1 cells, no CPT, ATP luminescence, 48 h | Potency, µM (top dose mostly 46.2 µM), for the others: top-dose activity change, negative = growth inhibition, usual class: inhibitors | hit rate 15% among 420,000 | AID 686978, 2013; further: potency means the concentration at half of the fitted maximal effect; on the % scale 0 is the no-effect control and ±100 the full control effect; nearly all actives have a fitted effect of over 55% in size
#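 A cellular qHTS used chicken DT40 cells lacking endogenous Tdp1 but carrying stably transfected human TDP1. Compounds were applied without camptothecin, and cell growth kinetics were judged by ATP-dependent luminescence after ≥48 hr.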
# TGFb SMAD3 inh: inhibitors of TGF-b signaling. HepG2 CAGA-GFP TGF-b/SMAD3 reporter, GFP fluorescence, 18 h; TGF-beta stimulated, 500 pg/mL final. Potency, µM (doses to about 46.1 µM), for the others: top-dose activity, negative = inhibition, most hits filed as inhibitors. hit rate 1.2% among 410,000. AID 588855; further: potency means the concentration at half of the fitted maximal effect; on the % scale 0 is the no-effect control and ±100 the full control effect; nearly all actives have a fitted effect of over 65% in size
#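 Using HEPG2 CAGA-GFP reporter cells at 1000 cells/well, we pinned test compounds, stimulated with recombinant TGF-beta (500 pg/mL final) and measured total well GFP after 18 h.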
# IL-1B inflam inh: blocks inflammasome-driven IL-1 beta release; THP-1 LPS/ATP IL-1B secretion, AlphaLISA, 16 h; stronger effect = lower value; activity change, % at 57.5 µM; hit rate 4.7% among 360,000; in the data active means activity change below about -50%; inconclusive means mostly about -30% to -49%; further: on the % scale 0 is the no-effect control and ±100 the full control effect
#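 THP-1 cells pretreated 1 hr with compounds (up to 57.5 uM final), then stimulated with LPS (250 ng/mL final) plus ATP (1.25 mM final); secreted IL-1B measured by AlphaLISA after 16 hr, decreased signal indicating inhibition.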
# DT40 TDP1 CPT: growth inhibition of DT40 Tdp1-/-;hTDP1 cells with camptothecin (screen for TDP1 inhibitors). chicken DT40 Tdp1-/-;hTDP1 cells + 20 nM CPT, ATP luminescence, 48 h. Potency, µM (series often up to 46.2 µM), for inactives: at the highest dose activity change, negative = growth inhibition, most hits filed as inhibitors. hit rate 12% among 420,000; further: potency means the concentration at half of the fitted maximal effect; on the % scale 0 is the no-effect control and ±100 the full control effect; nearly all actives have a fitted effect of over 55% in size
#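 Cell growth measured by CellTiter-Glo luminescence after a minimum 48 h, 37 C compound exposure with 20 nM CPT in Tdp1-knockout DT40 cells stably expressing hTDP1, seeded 400/well; qHTS titration format.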
# HepG2 tox: kills HepG2 cells in TGF-b inhibitor counter-screen. HepG2 CAGA-GFP viability, ATP luminescence, 18 h. Potency, µM (doses to about 46.1 µM), for the others: top-dose activity change, negative = cytotoxicity, usual class: cytotoxic. hit rate 0.76% among 410,000; further: potency means the concentration at half of the fitted maximal effect
#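 CellTiter-Glo luminescence gave cytotoxicity after 18 hours at 37 degrees C. The cells were HepG2 CAGA-GFP in 1% FBS DMEM, stimulated with 500 pg/mL TGF-beta after compound addition. %Activity was normalised to no-cell wells (complete cell-killing) and DMSO (no toxicity), and curves were fitted and classified.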
# TDP1 block: TDP1 (human) enzyme inhibition; Q9NUW8; recombinant TDP1, AlphaScreen DNA substrate cleavage; Potency, µM (highest dose often 130 µM), without a hit: at the top dose activity change, negative = inhibition, usual class: inhibitors; hit rate 0.28% among 350,000; AID 485290; further: potency means the concentration at half of the fitted maximal effect; on the % scale 0 is the no-effect control and ±100 the full control effect; nearly all actives have a fitted effect of over 40% in size
# Target sequence (Q9NUW8 whole entry, looked up): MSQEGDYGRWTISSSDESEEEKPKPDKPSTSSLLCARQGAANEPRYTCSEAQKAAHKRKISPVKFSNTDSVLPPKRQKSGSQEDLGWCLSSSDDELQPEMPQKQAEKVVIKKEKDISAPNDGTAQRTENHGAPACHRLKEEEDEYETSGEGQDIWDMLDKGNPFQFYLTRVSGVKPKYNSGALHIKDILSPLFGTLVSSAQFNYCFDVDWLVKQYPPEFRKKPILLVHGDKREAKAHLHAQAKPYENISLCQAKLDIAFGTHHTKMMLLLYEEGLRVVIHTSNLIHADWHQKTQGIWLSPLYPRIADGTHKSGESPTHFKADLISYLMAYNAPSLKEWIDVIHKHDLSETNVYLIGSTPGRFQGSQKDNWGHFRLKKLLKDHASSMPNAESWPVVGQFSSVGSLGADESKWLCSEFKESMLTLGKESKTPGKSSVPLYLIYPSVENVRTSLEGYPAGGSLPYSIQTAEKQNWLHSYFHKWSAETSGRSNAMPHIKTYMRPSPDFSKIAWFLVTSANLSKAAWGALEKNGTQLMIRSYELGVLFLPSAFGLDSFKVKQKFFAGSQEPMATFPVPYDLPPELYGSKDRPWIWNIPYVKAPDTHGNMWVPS
#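 Here, a 5' biotin and 3' phosphotyrosine-FITC DNA oligonucleotide reports Tdp1 activity: intact substrate bridges AlphaScreen beads, while cleavage leaves a 3' phosphate and drops signal. All incubations at room temperature.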
# Starred values were filed as active, the others as inactive; ? = inconclusive; · = not tested or not shown; [ ] = another dose, or the depositor's remark. Unless noted, the call rests on the fitted dose curve; in most records, active means well fitted curve in the direction sought with a large enough effect; inconclusive means small, poorly fitted or top-dose-only effect, or another doubt; inactive means no such curve, though single readings can be large; an effect the other way counts as inactive or inconclusive.
SMILES,TDP1 cell noCPT,TGFb SMAD3 inh,IL-1B inflam inh,DT40 TDP1 CPT,HepG2 tox,TDP1 block
CC(C)CC(=O)Nc1cccc(-c2cn3cccnc3n2)c1,-27%,27%,·,-10%,7%,-3%
CCCCCCCC(=O)CC[C@@H]1[C@@H](C/C=C\CCCC(=O)OC(C)C)[C@@H](O)C[C@H]1O,7.5µM*,·,·,7.5µM*,·,·
COc1cc2c(cc1NC(=O)COc1ccc(Cl)cc1Br)oc1ccccc12,0%,3%,·,-3%,-13%,-4%
Cc1c(NC(=O)Nc2ccc(Cl)c(C(F)(F)F)c2)c(=O)n(-c2ccccc2)n1C,-21%,-11%,·,-25%,1%,2%[12.3 µM]
COc1cc(OC)c2c(C)c(CC(=O)N3CCCCC3)c(=O)oc2c1,-22%,-1%,·,8%,-3%,-5%
CC(=O)Nc1nnc([N+](=O)[O-])s1,18µM*,?,7,18µM*,-56%,·
COc1ccc(S(=O)(=O)N2CCN(c3c(C)cccc3C)CC2)cc1OC,-19%,-9%,20,?,-14%,1%
CCSc1ccccc1C(=O)Nc1nc2ccccc2c(=O)[nH]1,21µM*,13%,6,?,-1%,-2%
CN(C)c1ccc(-c2c(C3C4C=CCCC4(C)C(=O)N3Cc3ccccc3)ccc3ccccc23)cc1 (centres undefined),·,?,·,·,-13%,11%
CCOc1ccc(N2C(=O)C3ON(C)C(c4ccc([N+](=O)[O-])cc4)C3C2=O)cc1 (centres undefined),-7%,-11%,60,-11%,-15%,2%
Cc1ccc(NC(=O)c2ccc(NCCCN3CCC(C)CC3)c([N+](=O)[O-])c2)c(C)c1,16µM*,?,?,?,-44%,·
C=CCCC,·,·,·,·,·,5%
O=C(O)CCCC(=O)Nc1ccccc1SCCS(=O)(=O)c1ccc(Cl)cc1,1%,-7%,-12,2%,-25%,·
CCCCN(C(=O)C1CCC(CNS(=O)(=O)c2cccc3nsnc23)CC1)c1ccccc1 (centres undefined),21µM*,?,·,?,-3%,10%
CCOc1ccc(C(=O)CCN2CCCCCC2)cc1,2.9µM*,?,?,3.7µM*,11µM*,8%
COc1ccc(Cl)cc1NC(=O)Cn1c(C)csc1=O,3%,-7%,0,-13%,5%,0%[56.1 µM]
Oc1cccc(/C=N/N2CCCCC2)c1O,?,-2%,-3,-24%,10%,·
COc1ccccc1OCCNC(=O)c1ccc2c(c1)CCC2,?,1%,-2,-5%,3%,6%
O=C1CN(C(=O)c2ccc(Br)o2)C(c2ccccc2)c2cc(Br)ccc2N1 (centres undefined),21µM*,?,?,16µM*,-26%,-7%
CCn1c(C)c(P(c2ccccc2)c2ccccc2)[n+]2ccccc12,1.5µM*,3%,-20,2.3µM*,1%,-2%
CCn1cc(CN2CCN(CCC(C)C)C(CCO)C2)c2ccccc21 (centres undefined),?,-16%,5,?,11µM*,·
